Hits are enriched below; roughly 0.37% of the tested compounds scored in any of these assays.
TRPV1 PAM = potentiators of human vanilloid receptor 1 (TRPV1). TRPV1-expressing cells, Fluo-8 calcium influx, capsaicin EC20 potentiation. potentiation, % at 8.33 µM. 320,000 tested, 0.02% active; in the data active = potentiation above about 80%; inconclusive = between about 30% and that limit; note: 0% is about no effect
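Cells expressing TRPV1 were dye-loaded with Fluo-8 and read kinetically: 10 s baseline, 3 min after compound (agonist portion), then 2 min after EC20 capsaicin (allosteric enhancer portion). Calcium-bound dye fluorescence at 480/520 nm.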
S-ASM inh = human S-ASM enzyme inhibition | P17405 | placental ASM, HMU-PC fluorogenic substrate, 60 min | Potency, µM (titrated, usually from 57.5 µM), for inactives: at the top dose activity change, negative = inhibition, hits mostly inhibitors | 340,000 tested, 0.006% active; note: potency is the fitted concentration of half-maximal effect
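HMU-PC0 cleavage (9 uM final) by human placental ASM, 60 min at 37 °C following 10 min compound exposure at RT; stopped at pH 10, fluorescence Ex 386/Em 447 nm.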
PTAP TSG101 blk = blocks PTAP/TSG101 interaction to inhibit HIV-1 budding; Q99816; Fluorescence polarization, FITC-PTAP peptide / Tsg101 binding; Potency, µM (doses to about 115 µM), without a hit: at the top dose activity change, negative = inhibition, hits mostly inhibitors; 340,000 tested, under 10 active; AID 493005; active = well fitted inhibition curve with a large enough effect in the main read-out, with a control signal flat, not every such curve was filed as active; inconclusive = small, poorly fitted or top-dose-only effect, or effect the other way, or a change in a side signal; inactive = no such curve, though single readings can be large or run the other way; note: potency is the fitted concentration of half-maximal effect; % of control where 0% means no effect
Target sequence (Q99816 whole entry, looked up): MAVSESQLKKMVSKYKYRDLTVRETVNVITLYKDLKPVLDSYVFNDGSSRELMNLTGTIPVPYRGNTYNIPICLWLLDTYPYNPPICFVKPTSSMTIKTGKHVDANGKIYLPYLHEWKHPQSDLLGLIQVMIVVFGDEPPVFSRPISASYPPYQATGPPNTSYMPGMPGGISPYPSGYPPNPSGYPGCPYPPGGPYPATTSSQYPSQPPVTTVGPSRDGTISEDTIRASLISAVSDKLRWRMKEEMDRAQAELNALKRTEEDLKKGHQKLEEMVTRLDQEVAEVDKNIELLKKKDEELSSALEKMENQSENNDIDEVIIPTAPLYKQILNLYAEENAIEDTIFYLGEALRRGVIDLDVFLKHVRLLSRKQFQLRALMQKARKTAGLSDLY
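Fluorescence polarization binding of Tsg101 binding domain (10 uM final) to FITC-labeled PTAP peptide (50 nM final) in HEPES pH 7.5 buffer with NaCl, Tween 20, EDTA, TCEP. Compounds added before peptide; binding 20 min at RT.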
A-T KAP1 phos = candidate therapy for ataxia-telangiectasia | F2112 A-T fibroblasts, KAP-1 phosphorylation AlphaLISA; neocarzinostatin DNA damage 30 min before lysis | Potency, µM (highest dose often 57.5 µM), without a hit: top-dose activation, actives largely listed as activators | 320,000 tested, 0.19% active | AID 485349; note: potency is the fitted concentration of half-maximal effect; % of control where 0% means no effect; nearly all actives have a fitted effect of over 45% in size
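hTERT-immortalized A-T patient fibroblasts (F2112), 500 cells/well in OPTI-MEM, 1% FBS, got compounds for 60 min, then NCS for 30 min at 37C. Lysates were then assayed for phospho-KAP-1 by AlphaLISA (anti-pKAP1 donor, anti-KAP1 acceptor beads), 6 hr at 25C.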
TRPV1 agonist = agonists of human vanilloid receptor 1 (TRPV1); activation, % at 8.33 µM; TRPV1-expressing cells, Fluo-8 calcium influx, agonist mode; Q8NER1; AID 540275; 320,000 tested, 0.19% active; in the data active = activation above about 80%; inconclusive = between about 30% and that limit; note: 0% is about no effect
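Fluo-8 calcium influx in TRPV1-expressing cells, kinetic read (ex 480/em 520 nm). Compound added and read 3 min for agonist activity, followed by capsaicin at EC20 final and 2 min further read for enhancement.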
The depositor's hits bear a star; [ ] = another dose, or the depositor's remark. Unless noted, calls come from the whole dose curve; as a rule, active = well fitted curve in the direction sought with a large enough effect; inconclusive = small, poorly fitted or top-dose-only effect, or another doubt; inactive = no such curve, though single readings can be large; an effect the other way counts as inactive or inconclusive.

How did O=C1C2=C(C(=O)c3ccccc31)C1O[C@](c3ccsc3)(Cc3ccccc31)O2 do in these assays?
TRPV1 PAM: inactive; A-T KAP1 phos: -9.1%[11.5 µM]; TRPV1 agonist: inactive

What do the screens show for `O=C1OC2(CCCCC2)CC2=C1C1O[C@](CCCCN3C(=O)c4ccccc4C3=O)(Cc3ccccc31)O2`?
TRPV1 PAM: inactive; A-T KAP1 phos: 2.9%[11.5 µM]; TRPV1 agonist: inactive

Results for OC(Cn1cncn1)(Cn1cncn1)c1ccc(F)cc1F ?
S-ASM inh: 0.7%; PTAP TSG101 blk: -1.8%

Results for N#C/C(=C/c1ccc(F)cc1)C(N)=S ?
TRPV1 PAM: 0.0; S-ASM inh: -0.7%; PTAP TSG101 blk: -1.7%; A-T KAP1 phos: 3.55µM*; TRPV1 agonist: -4.8

What do the screens show for `CCC(CC)CN1C(Nc2ccccc2)=NC[C@@H]1C`?
TRPV1 PAM: 6.9; S-ASM inh: 2.4%; PTAP TSG101 blk: -4.4%; A-T KAP1 phos: 1.4%; TRPV1 agonist: -2.4

What do the screens show for `CC1CC(C)CN(CCCNC(=O)c2cn(C)c3ccc(S(=O)(=O)N4CCCC4)cc3c2=O)C1` (stereo not drawn)?
TRPV1 PAM: -1.6; S-ASM inh: 4.2%; PTAP TSG101 blk: -4.8%; A-T KAP1 phos: 39.8µM*; TRPV1 agonist: 4.9

What do the screens show for `Cc1c(C(=O)Nc2ccc3c(c2)OCCO3)sc2nc(-c3ccccc3)cn12`?
TRPV1 PAM: -20.1; S-ASM inh: -19.8%; PTAP TSG101 blk: 2.0%; A-T KAP1 phos: 4.0%; TRPV1 agonist: -0.1

How did Cc1ccc(OC(F)F)c(NC(=O)Nc2cccc(C(F)(F)F)c2)c1 do in these assays?
TRPV1 PAM: 10.1; S-ASM inh: -8.4%; PTAP TSG101 blk: -6.8%; A-T KAP1 phos: 28.2µM*; TRPV1 agonist: -0.5

How did c1ccc(-c2nnc(CN3CCCCC3)o2)cc1 do in these assays?
TRPV1 PAM: -5.4; S-ASM inh: 2.6%; PTAP TSG101 blk: -1.2%; A-T KAP1 phos: 44.7µM*; TRPV1 agonist: -1.6

Results for O=C(Nc1ccc(Br)cc1)c1ccc2ncsc2c1 ?
TRPV1 PAM: -0.5; S-ASM inh: -14.8%; PTAP TSG101 blk: -1.6%; A-T KAP1 phos: 0.0%; TRPV1 agonist: inconclusive

What do the screens show for `O=C(Cc1ccccc1)Nc1nc(-c2cccs2)cs1`?
TRPV1 PAM: -7.1; S-ASM inh: -11.5%; PTAP TSG101 blk: -2.0%; A-T KAP1 phos: -4.1%; TRPV1 agonist: 93.7*

Results for Cc1ccc(S(=O)(=O)N2CC=C(c3c(C)n(CC(=O)N4CCCC4)c4ccccc34)CC2)cc1C ?
TRPV1 PAM: 29.5; TRPV1 agonist: -1.6

How did CC(C)Oc1nc(-c2ccccc2Cl)nc2ccccc12 do in these assays?
TRPV1 PAM: -2.6; S-ASM inh: -15.3%; PTAP TSG101 blk: -1.9%; A-T KAP1 phos: 31.6µM*; TRPV1 agonist: 10.2

How did O=C(Cc1ccccc1F)Nc1nc(-c2cccs2)cs1 do in these assays?
TRPV1 PAM: -1.5; S-ASM inh: -10.7%; PTAP TSG101 blk: -2.0%; A-T KAP1 phos: 4.5%; TRPV1 agonist: 81.3*

What do the screens show for `COCCNC(=O)c1cn(CCOC)c(=O)c2c1c1ccccc1n2C`?
TRPV1 PAM: -1.3; S-ASM inh: 17.3%; PTAP TSG101 blk: -4.9%; A-T KAP1 phos: 6.1%; TRPV1 agonist: 1.9

Results for Nc1ccc(-c2nc3cc([N+](=O)[O-])ccc3o2)cc1 ?
TRPV1 PAM: -18.5; S-ASM inh: 214.2%; PTAP TSG101 blk: 0.5%; A-T KAP1 phos: 39.8µM*; TRPV1 agonist: 2.4

How did COc1cc2nc(C)sc2cc1SC do in these assays?
TRPV1 PAM: -8.8; S-ASM inh: -0.9%; PTAP TSG101 blk: -7.3%; A-T KAP1 phos: 39.8µM*; TRPV1 agonist: 0.6

How did CC(=O)c1sc2nsc(SCCN3CCOCC3)c2c1N do in these assays?
TRPV1 PAM: -22.9; S-ASM inh: -0.8%; PTAP TSG101 blk: -4.3%; A-T KAP1 phos: 2.1%; TRPV1 agonist: 14.3

How did CCC(=O)N1CCN(c2nc(-c3ccccc3)c3c(c2C#N)CCCC3)CC1 do in these assays?
TRPV1 PAM: -0.6; S-ASM inh: 236.4%; PTAP TSG101 blk: -2.3%; TRPV1 agonist: 101.8*

Results for CC1CC(C)CN(C(=O)c2cc(S(=O)(=O)N3CCCCC3)ccc2Cl)C1 (stereo not drawn) ?
TRPV1 PAM: -13.4; S-ASM inh: 3.4%; PTAP TSG101 blk: -3.4%; A-T KAP1 phos: 14.0%; TRPV1 agonist: 104.1*

Results for O=C1OC(c2ccccc2)=C/C1=C/N1CCCCC1 ?
TRPV1 PAM: -3.2; S-ASM inh: -3.7%; PTAP TSG101 blk: -23.3%; A-T KAP1 phos: -0.2%; TRPV1 agonist: 80.9*

Results for COc1ccc(CNC(=O)C(C)c2ccc([N+](=O)[O-])cc2)cc1 (stereo not drawn) ?
TRPV1 PAM: -20.6; S-ASM inh: -0.8%; PTAP TSG101 blk: -2.4%; A-T KAP1 phos: 0.4%; TRPV1 agonist: 80.4*

What do the screens show for `Clc1ccc(CN2CC[C@H]3C=CCc4cccc(c43)C2)cc1`?
TRPV1 PAM: -11.7; S-ASM inh: 13.0%; PTAP TSG101 blk: 1.2%; A-T KAP1 phos: 35.5µM*; TRPV1 agonist: 0.7

Results for COc1ccc(-c2nc3ccc(C)cn3c2NCc2ccc3c(c2)OCO3)cc1 ?
TRPV1 PAM: 5.4; S-ASM inh: 72.9%; PTAP TSG101 blk: 0.4%; A-T KAP1 phos: 18.1%; TRPV1 agonist: 81.2*

Results for O=C(NCCc1ccc(Cl)cc1)c1cc2ccccn2n1 ?
TRPV1 PAM: -28.9; S-ASM inh: 2.8%; PTAP TSG101 blk: -1.6%; A-T KAP1 phos: 0.0%; TRPV1 agonist: 87.1*

Results for Cc1ccc(-c2nc3sc(C(N)=O)c(N)c3c3c2CCCC3)cc1 ?
TRPV1 PAM: 24.7; S-ASM inh: 332.6%; PTAP TSG101 blk: 1.8%; A-T KAP1 phos: 20.8%; TRPV1 agonist: 1.5

Results for CC(C)c1nc(N2CCN(C(=O)c3ccco3)CC2)c(C#N)c2c1COC(C)(C)C2 ?
TRPV1 PAM: -14.1; S-ASM inh: 6.9%; PTAP TSG101 blk: 0.4%; A-T KAP1 phos: 5.7%; TRPV1 agonist: inconclusive

What do the screens show for `O=C(O)c1ccc2c(c1)C(=O)N([C@]1(C(=O)O)C[C@H]1c1ccccc1)C2=O`?
A-T KAP1 phos: 10.0%

Results for O=C(O)CCCC(=O)Nc1nc(-c2ccc(F)cc2)cs1 ?
TRPV1 PAM: 6.7; S-ASM inh: -1.7%; PTAP TSG101 blk: -2.2%; A-T KAP1 phos: -2.2%; TRPV1 agonist: 2.8

Source: PubChem BioAssay
